# Results from PubChem BioAssay (NCI).
# Compounds without any hit were thinned out: in the full panel of roughly 83,000, 20% have a hit.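 Results are percent growth after 48 hours of single-concentration exposure. 100 means growth as in untreated cells, lower positive values show inhibition; negative values down to -100 show cell death.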 A number with no mark means an inactive call. The source made the active and inactive calls. The calls were made as follows: active = growth percent below 10; inactive = the rest.
# What was measured:
# Experiment in all cases: NCI-60 one-dose screen, 48 h (100 = growth as untreated, 0 = no growth, -100 = all killed)
# Settings in all cases: 10 µM unless noted
# [1] = test system: NCI-H23 lung
# [2] = test system: NCI-H226 lung
# [3] = test system: NCI-H322M lung
# [4] = test system: HOP-62 NSCLC
# [5] = test system: NCI-H460 lung
# [6] = test system: HOP-92 NSCLC
# [7] = test system: NCI-H522 lung
# [8] = test system: A549/ATCC NSCLC
# [9] = test system: 786-0 renal
# [10] = test system: COLO 205 colon
# [11] = test system: DU-145 prostate
# [12] = test system: K-562 leukemia
# [13] = test system: MALME-3M melanoma
# [14] = test system: MDA-MB-231 breast
# [15] = test system: RXF 393 renal
# [16] = test system: SF-268 CNS
# [17] = test system: SF-295 CNS
# [18] = test system: SF-539 CNS
# [19] = test system: UACC-257 melanoma
# [20] = test system: M14 melanoma
SMILES,growth [1],growth [2],growth [3],growth [4],growth [5],growth [6],growth [7],growth [8],growth [9],growth [10],growth [11],growth [12],growth [13],growth [14],growth [15],growth [16],growth [17] [%],growth [18],growth [19],growth [20]
CC[N+](CC)=c1cc2oc3cc(N(C)C)ccc3nc-2cc1C,8.14% (active),79%,-28.4% (active),18.3%,36.4%,63.9%,-43.8% (active),36.5%,70.4%,-9.82% (active),73.8%,55.2%,-25.5% (active),8.42% (active),81.7%,2.86% (active),17.7,22.2%,-28% (active),18.2%
C=C[C@@H]1C[C@@H]2Cc3ccccc3N1O2,98.9%,109%,112%,96.6%,107%,126%,120%,96.3%,104%,116%,120%,54.3%,125%,106%,119%,116%,99.8,103%,97.7%,102%
CC(C)(C)n1cc(-c2ccnc(NCCNS(=O)(=O)c3ccc(Cl)cc3)c2)c(-c2cccc(O)c2)n1,64.7%,67.5%,85.3%,84.9%,28.2%,72%,68%,51.8%,54.6%,-7.89% (active),80.6%,6.91% (active),64.4%,56.6%,64.3%,54.7%,54.4,68.1%,64.8%,62.8%
COc1ccc2[nH]c(C(=O)OCc3ccc4c(Cl)cc(Cl)c(O)c4n3)cc2c1,-23.9% (active),-59% (active),54.3%,28.2%,-35.2% (active),-78.6% (active),-76.8% (active),5.45% (active),-83.1% (active),-75% (active),-98.2% (active),-13.7% (active),-79.9% (active),-75.9% (active),-93% (active),-72.9% (active),67.8,-96.4% (active),-77.3% (active),-78.2% (active)
COc1ccc(C2C(C#N)=C(N)Oc3c2ccc2ccccc32)cc1 (stereo not given),52.8%,39.4%,67.8%,37.3%,14.6%,48.4%,3.93% (active),57.1%,73.1%,91.1%,78.4%,19.6%,47.9%,31.2%,36.5%,50.5%,24.2,25.6%,75.1%,30.2%
O=C1NC(=C(Cl)Cl)/C(=N/S(=O)(=O)N2CCC(C3(C(F)(F)F)N=N3)CC2)N1,45.3%,106%,95.8%,104%,100%,87%,-58% (active),106%,103%,26%,102%,8.72% (active),100%,71.2%,79.5%,86%,101,98.2%,97.2%,98.9%
COc1cccc(-c2nc3sccn3c2-c2ccnc(NCCCNS(=O)(=O)c3ccc(F)cc3)c2)c1,30.6%,27.5%,69.9%,64.1%,34.8%,58.8%,29.3%,23.2%,56.8%,33.1%,34%,17.8%,39.6%,57.4%,63.2%,41.2%,18.6,67.2%,35.6%,25.7%
CN1CCN(Cc2ccc(NC(=O)c3nc4ccc5[nH]ncc5c4c4c3CCC4)cc2C(F)(F)F)CC1,19.2%,73.9%,-50.9% (active),-78.7% (active),-84.2% (active),65.5%,-71.1% (active),-71.6% (active),-96.5% (active),-43% (active),-90.1% (active),-46.6% (active),-55% (active),-84.3% (active),67.9%,98.2%,99.8,-96% (active),-64.5% (active),-84.5% (active)
NC(=O)c1c(NC(=S)Nc2ccc(OC(F)(F)F)cc2)sc2c1CCC1(C2)OCCO1,94.7%,92.9%,89.2%,99.9%,99.1%,96.3%,83%,97.3%,98.5%,108%,112%,94.6%,109%,98.9%,116%,103%,93.4,99%,97.1%,97.2%
O=C(Nc1ccncc1)C(=O)c1cn(S(=O)(=O)c2ccc(Cl)cc2)c2ccccc12,30.7%,78.3%,80.6%,31.4%,71.9%,32.8%,-2.79% (active),73.9%,34.9%,106%,27.7%,22.2%,31.7%,45.7%,25%,41.8%,13.1,9.27% (active),75.9%,17.7%
CCOC(=O)C1=C(C)NC(C)=C(C(=O)OCC)C1(C)C,113%,98.8%,107%,102%,111%,98.3%,98.1%,93.2%,88.2%,113%,123%,89.9%,111%,98.8%,98.1%,110%,117,91.7%,96.3%,109%
N/C(=N\S(=O)(=O)c1ccccc1)Nc1nc2ccccc2s1,87.9%,76.7%,91.1%,86.3%,107%,76.2%,73.2%,95.9%,95.4%,96.4%,111%,84.9%,105%,92.3%,99.4%,92.2%,92.7,91.2%,92.6%,101%
COc1ccc(Nc2nc(N)nc3c2CCN(Cc2ccc(OC)cc2OC)C3=O)cc1,73.1%,88%,71.1%,63.2%,67.8%,7.69% (active),89.3%,85.6%,72.1%,110%,88.6%,72.7%,80.8%,84.7%,81.6%,87.3%,57.1,63.5%,88.3%,64.6%
O=C(C1=Cc2cc3ccccc3n2Cc2cnnn21)c1ccccc1,73.6%,78.1%,80.6%,39.2%,30.9%,55.1%,9.68% (active),58.5%,69.1%,58.8%,85.6%,21.4%,76.9%,54.3%,54.6%,58.8%,56.3,57.8%,74.6%,22.2%
C=C1C(=O)O[C@H]2[C@H]1CC/C(Cn1cc(CNC(=O)c3cc4ccccc4[nH]3)nn1)=C\CC[C@@]1(C)O[C@@H]21,84.1%,101%,94.7%,101%,101%,32.2%,-65% (active),93.4%,66.1%,-34.4% (active),52.2%,2.12% (active),0.0965% (active),60.9%,24.5%,68.5%,110,6.92% (active),61.7%,57.8%
Cc1cc(C2=NNC(=O)Cc3cc4c(cc32)OCCO4)cc(C)c1N,44.2%,75.1%,44.9%,37.4%,17.6%,69%,-20.1% (active),50.7%,32.5%,9.99% (active),19.3%,25.5%,32.3%,67.5%,37.7%,44.6%,17.1,19.4%,60.1%,13.4%
